# According to the supplement of paper PMC12819154, “High-throughput peptide-centric local stability assay extends protein–ligand identification to membrane proteins, tissues and bacteria” (Nature Structural & Molecular Biology, 2025):
# Compound: Nc1ncnc2c1ncn2[C@@H]1O[C@H](COP(=O)(O)OP(=O)(O)OP(=O)(O)O)[C@@H](O)[C@H]1O [adenosine 5'-triphosphate]
# Experiment: log2 fold change of tryptic peptide abundance, ligand vs vehicle (limited proteolysis) (log2 ratio); higher = more trypsin-susceptible (destabilized)
# Conditions: ligand concentration: 5 mM; sample: E. coli desalted lysate; replicate design: treated before aliquoting
# Method: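 HT-PELSA: desalted E. coli K-12 BW25113 lysate (with 12 mM MgCl2) incubated with 5 mM ATP (pH 7) or water for 30 min at 25 C, then a 4 min trypsin pulse at 22 C. Peptides were quantified by DIA-MS (4 replicates). Value is the peptide log2 fold change (treated/control); negative = stabilized. Scale: negative = ligand-stabilized region.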
# 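Note: lysate desalted by size exclusion to strip endogenous ATP, peptide intensities built from DIA-NN precursor signals, and peptides missing any value discarded before comparison.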
row,Target,log2 fold change
1,"UniProt P21151 (peptide sequence: ISTTLLNLMERK, peptide start residue: 352)",0.834
2,"UniProt P31129 (peptide sequence: SNMDVLTGLPGRR, peptide start residue: 129)",-1.39
3,"UniProt P11553 (peptide sequence: AQIHYQYR, peptide start residue: 451)",0.93
4,"UniProt P26612 (peptide sequence: TIHLGENYGNK, peptide start residue: 446)",0.945
5,"UniProt P0A9K7 (peptide sequence: HVGGDELDKLLAGK, peptide start residue: 224)",-0.493
6,"UniProt P36683 (peptide sequence: EALGLPHSDVFR, peptide start residue: 359)",0.334
7,"UniProt P31680 (peptide sequence: LMSEHHPDKLVAK, peptide start residue: 228)",-0.381
8,"UniProt P24173 (peptide sequence: IKLPWGAPHEEER, peptide start residue: 213)",-0.445
9,"UniProt P0A7Y8 (peptide sequence: KGVADLDNR, peptide start residue: 91)",0.915
10,"UniProt Q06065 (peptide sequence: FSSENQR, peptide start residue: 334)",-2.8
11,"UniProt P39343 (peptide sequence: IKNNDHNHNTVDLGYQIYHGNTL, peptide start residue: 310)",-0.756
12,"UniProt P30958 (peptide sequence: FANWPVR, peptide start residue: 673)",-0.413
13,"UniProt P37028 (peptide sequence: IVALKPDLVIAWR, peptide start residue: 74)",0.465
14,"UniProt P26365 (peptide sequence: SATGASVWVLSNR, peptide start residue: 277)",-0.606
15,"UniProt P19323 (peptide sequence: ELENVIER, peptide start residue: 600)",-0.833
16,"UniProt P00579 (peptide sequence: EPTPEELAER, peptide start residue: 477)",0.829
17,"UniProt P00960 (peptide sequence: AVAEAYYASREALGFPMCNKDK, peptide start residue: 282)",0.93
18,"UniProt P77689 (peptide sequence: INSLAMPVKNEVCDTR, peptide start residue: 270)",1.09
19,"UniProt P17888 (peptide sequence: TNYAVSGER, peptide start residue: 188)",-1.98
20,"UniProt P33940 (peptide sequence: EYYPQAK, peptide start residue: 403)",-1.61

row,Target,log2 fold change
1,"UniProt P29131 (peptide sequence: MAGHTNCIR, peptide start residue: 306)",-0.526
2,"UniProt Q46919 (peptide sequence: MHDLLDNK, peptide start residue: 59)",0.557
3,"UniProt P77316 (peptide sequence: HGDIFGHEFMGEVVETGKDVK, peptide start residue: 54)",-0.836
4,"UniProt P28861 (peptide sequence: ETAAGSLTGR, peptide start residue: 175)",-1.31
5,"UniProt P22255 (peptide sequence: ESFLNPGFR, peptide start residue: 234)",0.721
6,"UniProt P76149 (peptide sequence: AGAAIGAQAGAALKK, peptide start residue: 216)",-1.54
7,"UniProt P27126 (peptide sequence: IGMDNAWLGR, peptide start residue: 45)",-0.467
8,"UniProt P06710 (peptide sequence: HQLEHILNEEHIAHEPR, peptide start residue: 185)",-1.86
9,"UniProt P76257 (peptide sequence: GQPLVVEAGTGTGK, peptide start residue: 38)",-0.82
10,"UniProt P45799 (peptide sequence: SLQKPTILNVETVAR, peptide start residue: 4)",-1.1
11,"UniProt P39399 (peptide sequence: AAGVSPVVVR, peptide start residue: 118)",0.3
12,"UniProt P75968 (peptide sequence: HLIIKPLSR, peptide start residue: 102)",-1.04
13,"UniProt P09029 (peptide sequence: DVFPIIADR, peptide start residue: 72)",-2.73
14,"UniProt P37024 (peptide sequence: LVVDCAQER, peptide start residue: 286)",-0.502
15,"UniProt P0A9U6 (peptide sequence: VSPAISTLQK, peptide start residue: 45)",0.654
16,"UniProt P0AD57 (peptide sequence: QRAEEEADKAIAALQVLPDTPWR, peptide start residue: 286)",0.56
17,"UniProt P37902 (peptide sequence: ALFKEPNDKALN, peptide start residue: 291)",1.12
18,"UniProt P0ACL0 (peptide sequence: IILAGGELR, peptide start residue: 137)",-0.596
19,"UniProt P77279 (peptide sequence: NIAELSGGEK, peptide start residue: 134)",-0.683
20,"UniProt P08201 (peptide sequence: LIVSEDNK, peptide start residue: 359)",1.35
